These results are taken from article PMC4081100, “A DNA-binding-site landscape and regulatory network analysis for NAC transcription factors in Arabidopsis thaliana”.

Holding throughout (assay): universal protein binding microarray (PBM); transcription factors of Arabidopsis thaliana; high values mean tight binding
What all share (details): protein: recombinant; tags: GST; chain copies: 2; dsDNA, one strand shown

In assay [1] the target is T1, GST-ANAC092(1-176) (Arabidopsis thaliana, UniProt Q9FKA0 1-176).
T1 sequence: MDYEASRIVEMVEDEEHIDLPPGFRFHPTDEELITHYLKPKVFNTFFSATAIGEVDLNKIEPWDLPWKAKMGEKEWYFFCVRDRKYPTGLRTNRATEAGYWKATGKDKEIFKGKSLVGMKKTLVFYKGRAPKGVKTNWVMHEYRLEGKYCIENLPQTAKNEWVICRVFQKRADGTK
The method in brief: (§1)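 GST-tagged NAC-domain, full-length or DNA-binding-domain proteins were induced in cells, with zinc acetate added for zinc-finger proteins. They were purified on glutathione–Sepharose 4B and quantified by A280 or anti-GST western blot. Each was applied at 200 to 500 nM final, in duplicate, to custom all-10-mer Agilent 4 × 180K arrays made double-stranded by primer extension, with gapped and ungapped 8-mers scored. Binding is the normalised enrichment score (E-score).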

In assay [2] the target is GST-NTL6(1-168) (Arabidopsis thaliana, UniProt Q9SCK6 1-168). The method in brief: as §1
Assay [3] deals with T2, GST-ANAC019 NAC domain (Arabidopsis thaliana, UniProt Q9C932 14-162).
T2 sequence: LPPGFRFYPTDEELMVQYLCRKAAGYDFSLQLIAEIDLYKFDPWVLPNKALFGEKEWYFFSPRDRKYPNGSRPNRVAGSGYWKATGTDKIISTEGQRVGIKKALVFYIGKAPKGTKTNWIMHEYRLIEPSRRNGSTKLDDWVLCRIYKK
In short, it runs like this: as §1

For assay [4], the target named is T3, GST-ANAC055(1-171) (Arabidopsis thaliana, UniProt Q9LDY8 1-171).
T3 sequence: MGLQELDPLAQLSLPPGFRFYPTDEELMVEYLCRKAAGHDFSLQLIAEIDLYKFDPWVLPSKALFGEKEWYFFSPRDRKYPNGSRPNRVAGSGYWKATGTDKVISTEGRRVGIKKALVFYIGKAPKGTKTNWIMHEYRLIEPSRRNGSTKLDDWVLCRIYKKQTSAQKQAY
The method in brief:
as §1

The target of assay [5] is T4, GST-ATAF1 NAC domain (Arabidopsis thaliana, UniProt Q39013 7-158).
T4 sequence: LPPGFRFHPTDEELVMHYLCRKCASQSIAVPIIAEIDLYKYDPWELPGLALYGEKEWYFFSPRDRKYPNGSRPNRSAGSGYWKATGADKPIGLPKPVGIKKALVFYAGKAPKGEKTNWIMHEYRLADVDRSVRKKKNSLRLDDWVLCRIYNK
In short, it runs like this: as §1

The target of assay [6] is T5, GST-ANAC092(1-285) full length (Arabidopsis thaliana, UniProt Q9FKA0 1-285).
T5 sequence: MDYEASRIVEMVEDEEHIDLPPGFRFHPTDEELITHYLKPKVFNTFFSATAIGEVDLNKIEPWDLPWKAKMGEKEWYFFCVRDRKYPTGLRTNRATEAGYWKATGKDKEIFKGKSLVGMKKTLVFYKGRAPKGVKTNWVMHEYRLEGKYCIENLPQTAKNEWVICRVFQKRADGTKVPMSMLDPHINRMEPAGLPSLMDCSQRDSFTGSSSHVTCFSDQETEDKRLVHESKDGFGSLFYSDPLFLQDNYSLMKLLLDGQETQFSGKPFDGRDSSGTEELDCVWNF
In short, it runs like this:
as §1

In assay [7] the target is T6, GST-NAP(1-166) (Arabidopsis thaliana, UniProt O49255 1-166).
T6 sequence: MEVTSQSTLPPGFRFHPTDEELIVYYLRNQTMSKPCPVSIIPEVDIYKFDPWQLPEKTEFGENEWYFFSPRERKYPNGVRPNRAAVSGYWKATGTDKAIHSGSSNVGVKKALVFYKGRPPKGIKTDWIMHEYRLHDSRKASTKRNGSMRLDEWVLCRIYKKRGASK
In short, it runs like this:
as §1

Assay [8] concerns the target T7, GST-NST2(1-184) (Arabidopsis thaliana, UniProt Q9M274 1-184).
T7 sequence: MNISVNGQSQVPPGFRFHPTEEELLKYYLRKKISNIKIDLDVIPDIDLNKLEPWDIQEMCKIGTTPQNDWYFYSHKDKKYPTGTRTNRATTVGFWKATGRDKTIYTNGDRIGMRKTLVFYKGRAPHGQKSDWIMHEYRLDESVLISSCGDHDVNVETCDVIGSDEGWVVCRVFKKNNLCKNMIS
In short, it runs like this:
as §1

Assay [9] concerns the target T8, GST-NTL8 NAC domain (Arabidopsis thaliana, UniProt Q9XIN7 14-156).
T8 sequence: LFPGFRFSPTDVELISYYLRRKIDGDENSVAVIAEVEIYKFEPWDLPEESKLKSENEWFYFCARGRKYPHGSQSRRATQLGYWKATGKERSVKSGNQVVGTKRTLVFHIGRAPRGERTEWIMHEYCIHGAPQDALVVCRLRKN
The method in brief: as §1

Assay [10] deals with T9, GST-SND1(1-203) (Arabidopsis thaliana, UniProt Q9LPI7 1-203).
T9 sequence: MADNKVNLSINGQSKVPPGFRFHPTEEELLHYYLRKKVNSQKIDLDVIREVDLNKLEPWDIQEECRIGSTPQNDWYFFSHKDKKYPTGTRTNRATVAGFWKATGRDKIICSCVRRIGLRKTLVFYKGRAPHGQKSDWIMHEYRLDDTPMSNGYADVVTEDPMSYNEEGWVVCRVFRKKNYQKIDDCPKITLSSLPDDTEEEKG
The method in brief:
as §1

Assay [11] addresses T10, GST-VND3 NAC domain (Arabidopsis thaliana, UniProt Q9FH59 12-162).
T10 sequence: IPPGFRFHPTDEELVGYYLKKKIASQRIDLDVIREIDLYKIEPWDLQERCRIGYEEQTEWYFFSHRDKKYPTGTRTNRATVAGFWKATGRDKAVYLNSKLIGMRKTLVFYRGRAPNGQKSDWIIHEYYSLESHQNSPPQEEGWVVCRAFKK
The method in brief:
as §1

Assay [12] addresses T11, GST-VND7 NAC domain (Arabidopsis thaliana, UniProt Q9C8W9 9-158).
T11 sequence: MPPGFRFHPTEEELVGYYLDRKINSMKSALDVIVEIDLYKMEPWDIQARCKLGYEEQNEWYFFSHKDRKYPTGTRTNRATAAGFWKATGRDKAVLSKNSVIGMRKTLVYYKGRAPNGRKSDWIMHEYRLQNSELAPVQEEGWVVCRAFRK
In short, it runs like this:
as §1

Sequence of GST-NTL6(1-168) (Q9SCK6 1-168): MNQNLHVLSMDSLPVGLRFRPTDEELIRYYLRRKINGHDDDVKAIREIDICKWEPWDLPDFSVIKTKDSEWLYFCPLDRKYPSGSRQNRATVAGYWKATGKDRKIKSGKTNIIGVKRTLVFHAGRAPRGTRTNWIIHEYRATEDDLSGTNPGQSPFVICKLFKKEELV

AACGTAAG: the binding signal in assay [1] worked out at 0.32 E-score; in [2], 0.196 E-score; in assay [3], 0.132 E-score; in assay [4] it was 0.213 E-score; in assay [5], 0.255 E-score; in [6] it was 0.366 E-score. Further, the binding signal is 0.204 E-score in assay [7]; 0.262 E-score in assay [8]; 0.124 E-score in assay [9]; 0.436 E-score in assay [10]; 0.289 E-score in [11]; 0.226 E-score in [12].
Consider CGAGGAAA, for which the binding signal in [1] was found to be 0.0746 E-score; in assay [2], 0.138 E-score; in assay [3], 0.0533 E-score; in [4] it was 0.139 E-score; in assay [5] it was 0.152 E-score; in [6], 0.131 E-score. Besides, the binding signal is 0.0581 E-score in assay [7]; 0.0987 E-score in assay [8]; 0.442 E-score in assay [9]; 0.17 E-score in assay [10]; 0.155 E-score in assay [11]; 0.173 E-score in [12].
For GCGTATAA, the binding signal worked out at 0.375 E-score in assay [1]; 0.0699 E-score in assay [2]; 0.0915 E-score in assay [3]; 0.23 E-score in assay [4]; 0.229 E-score in assay [5]; 0.409 E-score in assay [6]. The binding signal in assay [7] is 0.181 E-score; in assay [8], 0.285 E-score; in assay [9] it was 0.11 E-score; in assay [10], 0.399 E-score; in assay [11] it was 0.213 E-score; in [12], 0.161 E-score.
With CCACGCAA, the binding signal in [1] worked out at 0.472 E-score; in assay [2] it was 0.116 E-score; in assay [3], 0.383 E-score; in assay [4], 0.363 E-score; in [5], 0.235 E-score; in [6], 0.474 E-score. Besides, the binding signal in assay [7] was determined as 0.305 E-score; in assay [8], 0.348 E-score; in [9] it was 0.0836 E-score; in [10], 0.41 E-score; in assay [11], 0.354 E-score; in assay [12] it was 0.337 E-score.
For CACGTTTC, the binding signal stood at 0.424 E-score in assay [1]; 0.107 E-score in assay [2]; 0.381 E-score in assay [3]; 0.375 E-score in [4]; 0.383 E-score in assay [5]; 0.432 E-score in assay [6]. For the same sequence, the binding signal stood at 0.332 E-score in [7]; 0.286 E-score in [8]; 0.217 E-score in assay [9]; 0.299 E-score in assay [10]; 0.262 E-score in [11]; 0.298 E-score in assay [12].
As to AAGTTACC, the binding signal in assay [1] is 0.365 E-score; in assay [2], 0.308 E-score; in assay [3] it was 0.155 E-score; in [4], 0.0803 E-score; in assay [5], 0.142 E-score; in [6] it was 0.417 E-score. The binding signal came to 0.114 E-score in assay [7]; 0.288 E-score in assay [8]; 0.376 E-score in [9]; 0.37 E-score in [10]; 0.146 E-score in assay [11]; 0.0773 E-score in assay [12].
Consider GAAACGTA, for which the binding signal in assay [1] came to 0.355 E-score; in assay [2], 0.0734 E-score; in assay [3], 0.241 E-score; in assay [4], 0.219 E-score; in assay [5], 0.224 E-score; in [6] it was 0.411 E-score. Besides, the binding signal in assay [7] came out at 0.223 E-score; in assay [8] it was 0.212 E-score; in [9], 0.288 E-score; in assay [10], 0.435 E-score; in assay [11], 0.332 E-score; in assay [12], 0.268 E-score.
Regarding CCACGTAA, the binding signal stood at 0.359 E-score in assay [1]; 0.0826 E-score in [2]; 0.432 E-score in assay [3]; 0.37 E-score in [4]; 0.306 E-score in assay [5]; 0.393 E-score in [6]. Further, the binding signal in [7] amounted to 0.308 E-score; in [8], 0.157 E-score; in assay [9], 0.167 E-score; in assay [10] it was 0.0962 E-score; in [11], 0.326 E-score; in [12], 0.341 E-score.
For GTTGCGTA, the binding signal in assay [1] was found to be 0.486 E-score; in assay [2], 0.184 E-score; in assay [3], 0.461 E-score; in [4], 0.431 E-score; in assay [5], 0.415 E-score; in [6], 0.49 E-score. The binding signal turned out to be 0.477 E-score in [7]; 0.465 E-score in assay [8]; 0.216 E-score in [9]; 0.495 E-score in assay [10]; 0.452 E-score in [11]; 0.466 E-score in [12].
GCGTAAAA: the binding signal in assay [1] amounted to 0.261 E-score; in assay [2] it was 0.0562 E-score; in assay [3], 0.15 E-score; in [4], 0.087 E-score; in assay [5] it was 0.185 E-score; in assay [6] it was 0.247 E-score. Moreover, the binding signal in assay [7] turned out to be 0.0952 E-score; in assay [8] it was 0.239 E-score; in assay [9], 0.107 E-score; in assay [10] it was 0.407 E-score; in [11] it was 0.197 E-score; in assay [12], 0.174 E-score.
Take ATTCCGTA: the binding signal worked out at 0.209 E-score in assay [1]; 0.17 E-score in assay [2]; 0.456 E-score in [3]; 0.385 E-score in assay [4]; 0.308 E-score in assay [5]; 0.342 E-score in assay [6]. Also, the binding signal in assay [7] amounted to 0.381 E-score; in assay [8] it was 0.194 E-score; in [9] it was 0.0978 E-score; in assay [10], 0.239 E-score; in [11] it was 0.434 E-score; in assay [12], 0.374 E-score.
As for CTACGTAA, the binding signal in [1] is 0.329 E-score; in [2] it was 0.0836 E-score; in assay [3], 0.352 E-score; in [4] it was 0.295 E-score; in assay [5], 0.316 E-score; in [6], 0.378 E-score. The binding signal was found to be 0.312 E-score in assay [7]; 0.0582 E-score in assay [8]; 0.105 E-score in assay [9]; 0.402 E-score in [10]; 0.378 E-score in assay [11]; 0.345 E-score in [12].
In the case of GGAAGCAA, the binding signal in assay [1] is 0.318 E-score; in assay [2] it was 0.36 E-score; in assay [3], 0.117 E-score; in assay [4], 0.136 E-score; in assay [5], 0.137 E-score; in assay [6], 0.405 E-score. The binding signal worked out at 0.0755 E-score in assay [7]; 0.242 E-score in assay [8]; 0.269 E-score in assay [9]; 0.385 E-score in assay [10]; 0.118 E-score in assay [11]; 0.0735 E-score in assay [12].
